# PubChem BioAssay (NCATS)
# Results filed as inconclusive are left out. Unmarked numbers belong to inactive results. Calls come from the whole dose curve; as a rule, active = well fitted cell-killing curve with a large enough effect; inconclusive = small, poorly fitted or top-dose-only effect, or effect the other way; inactive = flat fitted curve, though single readings scatter.
# Tested on: Es-2
# Assay: Primary qHTS to identify gynecologic anti-cancer compounds using libraries of approved drugs and bioactive compounds (AID 1345084); note: nearly all actives have a fitted effect of over 55% in size
# Conditions: Gynecologic cancer cell panel viability, ATPlite luminescence, 48 h; series mostly up to 57.5 µM; activity change, negative = cytotoxicity: at the top concentration
# Summary of the method: (§1)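 48 h compound exposure at 37 C, 5% CO2; five-point qHTS. ATPlite luminescence readout of cell ATP.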
# % is set by controls: 0 for no effect and ±100 for the full control effect.
row,Compound,"activity change, negative = cytotoxicity"
1,COc1ccc(C(=O)NCc2cc(C(C)C)no2)cc1OC1CCN(C)CC1,9.38%
2,COC(=O)C1C(O)CCC2CN3CCc4c([nH]c5ccccc45)C3CC21 (configuration not stated),2.27% [at 38.5 µM]
3,CC(C)=C1C[C@@]2(C)C(=CC1=O)CC[C@@H](O)[C@@H]2C,2.31%
4,Cc1ccccc1NC(=O)Nc1ccc(CN2C(=O)N([C@@H](CC(C)C)C(=O)N[C@@H](CC(=O)O)c3ccccc3)C(=O)C2(C)C)cc1,4.21%
5,CCOC(=O)C(CCc1ccccc1)NC1CCCN2CCCC(C(=O)O)N2C1=O (configuration not stated),7.18%
6,COc1c(-c2ccc(O)cc2)cc(OC)c2c1oc1cc(O)c(OC3OC(CO)C(O)C3O)cc12 (configuration not stated),-4.78% [at 25.3 µM]

# Tested on: HeLa
# Assay: as above
# Conditions: Gynecologic cancer cell panel viability, ATPlite luminescence, 48 h; series mostly up to 57.5 µM; activity change, negative = cytotoxicity: at the top concentration
# Summary of the method: as §1
row,Compound,"activity change, negative = cytotoxicity"
1,COc1cc(/C=C/C(=O)O[C@H]2C[C@@H]3C(C(=O)O)=CO[C@@H](O[C@@H]4O[C@H](CO)[C@@H](O)[C@H](O)[C@H]4O)[C@@H]3[C@H]2C)ccc1O,9.8% [at 25.3 µM]
2,H-DPPDPDRFYGMM-NH2,18% [at 25.3 µM]
3,CC1(C)C=Cc2c(ccc3c2N=C2C(C)(C)[C@@H]4C[C@]56CCCN5C(=O)[C@@]4(C[C@]23O)NC6=O)O1,11% [at 25.3 µM]
4,O=C(OC[C@H]1O[C@@H](Oc2ccccc2COC(=O)C2(O)C=CCCC2O)[C@H](O)[C@@H](O)[C@@H]1O)c1ccccc1 (some centres not stated),-17.9% [at 25.3 µM]
5,Cc1cc(CNC(=O)c2cc(C(=O)NCc3ccc(F)c(C)c3)ncn2)ccc1F,20.6%
6,CC(C)=CC1C[C@](C)(O)[C@@H]2[C@H]3CCC4[C@@]5(C)CC[C@H](O[C@@H]6OC[C@H](O)[C@H](O[C@@H]7O[C@H](CO[C@@H]8O[C@H](CO)[C@@H](O)[C@H](O)[C@H]8O)[C@@H](O)[C@H](O)[C@H]7O)[C@H]6O[C@@H]6O[C@@H](C)[C@H](O)[C@@H](O)[C@H]6O)C(C)(C)[C@@H]5CC[C@@]4(C)[C@@]34CO[C@@]2(C4)O1 (some centres not stated),6.98% [at 11.6 µM]
